Measurements reported in PubChem BioAssay AID1220 (Sanford-Burnham Center for Chemical Genomics, 2008).
Screen size: about 190,000 compounds; about 1,300 (0.68%) were called active. Cut-off read from the data, not from the text of the source: active = inhibition above about 50%; inactive = the rest. The list comes from a sample in which actives are over-represented; it also holds similar structures and randomly drawn compounds.

What follows are molecules tested against Mannose-6-phosphate isomerase (Homo sapiens) (UniProt P34949) (assay: MPI inhibition at elevated mannose 6-phosphate – biochemical, fluorescence intensity, high mannose 6-phosphate, primary screen (AID 1220)). Details: recombinant PMI enzyme, coupled fluorescence intensity; at 20 µM; active compounds read high.
Sequence of Mannose-6-phosphate isomerase (Homo sapiens) (P34949 whole entry, looked up): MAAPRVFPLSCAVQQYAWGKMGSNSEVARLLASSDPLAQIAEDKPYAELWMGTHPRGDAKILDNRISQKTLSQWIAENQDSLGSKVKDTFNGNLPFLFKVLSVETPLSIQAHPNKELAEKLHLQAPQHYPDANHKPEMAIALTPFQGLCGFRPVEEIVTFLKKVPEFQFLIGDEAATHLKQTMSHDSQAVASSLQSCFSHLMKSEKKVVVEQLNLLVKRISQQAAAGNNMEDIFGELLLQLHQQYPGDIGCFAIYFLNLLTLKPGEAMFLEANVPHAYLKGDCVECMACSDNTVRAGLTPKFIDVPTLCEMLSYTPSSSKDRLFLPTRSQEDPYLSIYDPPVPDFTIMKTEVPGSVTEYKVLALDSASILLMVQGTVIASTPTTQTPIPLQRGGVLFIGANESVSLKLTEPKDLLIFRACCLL

Compound | inhibition
CN1/C(=N\O)c2cccc3cccc1c23 | 42.5% (inactive)
N#C/C(=C/c1ccc(-c2ccccc2[N+](=O)[O-])o1)C(N)=O | 51.9% (active)
O=C(COC(=O)Cc1ccccc1[N+](=O)[O-])NCC1CCCCC1 | -5.7% (inactive)
Cc1nn(C)c(C)c1CS(=O)(=O)c1ccccc1 | 2.6% (inactive)
COCCNC(=S)Nc1cccc2cnccc12 | 48% (inactive)
CCC12CN3CC(CC)(CN(C1)C3c1ccccc1Cl)C2O (configuration not stated) | 6.4% (inactive)
CN(C)c1ccc2c(c1)OC(N)=C(C#N)C2c1cccc(F)c1 (configuration not stated) | 25.2% (inactive)
CCCOC1(NC(=O)c2ccccc2)C(C)=CC(=O)C=C1C | 55.4% (active)
Cc1ccc2nc3c(cc2c1)c(NC(=O)c1cccnc1)nn3C | 13.2% (inactive)
Cn1cc(C=O)c2ccccc21 | 8.2% (inactive)
Cc1ccccc1NCc1ccccc1O | 1.6% (inactive)
O=C(NCc1ccccc1)Nc1cccn(Cc2ccccc2Cl)c1=O | 38.2% (inactive)
Oc1ccc(NCc2cccc(OCc3ccc(F)cc3)c2)cc1 | 51.3% (active)
O=C1CC(c2ccccc2)CC(O)=C1C=NCc1ccccc1Cl (configuration not stated) | 4.3% (inactive)
COc1cc(CC(=O)OCC(=O)Nc2ccc([N+](=O)[O-])cc2)cc(OC)c1OC | 5.9% (inactive)
Cc1cc(C(=O)Nc2sc3c(c2C#N)CCC(C)C3)cs1 (configuration not stated) | -2.5% (inactive)
CCN(CC)c1ccc(C=Nc2cc(C)cc(C)c2)c(O)c1 | 52.8% (active)
COc1cc(CN2CCN(c3ccccc3F)CC2)cc(OC)c1O | 24.9% (inactive)
CCCc1cc(=O)[nH]c(SCC(=O)N(C)Cc2ccccc2)n1 | 10.9% (inactive)
CC(C)COCc1ccc(O)c2ncccc12 | 14.9% (inactive)
Cc1cccc(N2CCN(C(=S)c3ccc(-c4ccccc4[N+](=O)[O-])o3)CC2)c1 | 57.3% (active)
CN1CCc2c(C#N)c(N3CCCCC3)nc(NCc3ccccc3)c2C1 | 53% (active)
COc1cccc(C=Nc2ccc3c(c2)OCCO3)c1O | 34.6% (inactive)
Cc1c(C(=O)NCC2CCCO2)oc2ccc3c(c12)C(=O)CC(C)(C)O3 (configuration not stated) | 7.4% (inactive)
CCOc1cc(NC(=O)CCl)c(OCC)cc1NC(C)=O | 20.4% (inactive)

Compound | inhibition
COc1cc2nc(CN3CCC(Cc4ccccc4)CC3)[nH]c(=O)c2cc1OC | -12.9% (inactive)
COc1cccc(CN2CCN(C(=O)Nc3ccc([N+](=O)[O-])cc3)CC2)c1 | 10.7% (inactive)
O=C(O)C1CCCCC1C(=O)Nc1cccc2ccccc12 (configuration not stated) | 54.6% (active)
Cc1cccc(NC(=O)c2ccoc2C)n1 | 9.2% (inactive)
C/C(=C\C(=O)N1CCc2ccccc21)C(=O)O | 61.3% (active)
CN1C(=O)c2ccc(NC(=S)NC(=O)C(C)(C)C)cc2C1=O | 8.4% (inactive)
N#CC1=C(N)Oc2c(ccc3ccccc23)C1c1ccsc1 (configuration not stated) | 53.2% (active)
COC(=O)/C=C(\C)NC(=O)c1ccc(F)cc1 | 12.4% (inactive)
Cc1cc(S(=O)(=O)Nc2ccc(F)cc2)c(C)s1 | 5% (inactive)
CCCCn1c(NS(=O)(=O)c2ccccc2)c(S(=O)(=O)c2ccc(C)cc2)c2nc3ccccc3nc21 | 57.6% (active)
COCCOC(=O)/C(=C/c1ccc(OC(=O)c2ccccc2)cc1)C(C)=O | 0.4% (inactive)
COc1ccc(S(=O)(=O)N2CCCCC2)cc1NC(=S)Nc1cccc(Cl)c1C | 7.7% (inactive)
CCN1CCc2c(C#N)c(N3CCOCC3)nc(NCc3ccccc3)c2C1 | 19.3% (inactive)
O=C1CCCN1c1nccs1 | -6.6% (inactive)
Cc1ccc(NC(=O)c2ccc(Nc3c([N+](=O)[O-])cc([N+](=O)[O-])cc3[N+](=O)[O-])cc2)cc1 | 3.9% (inactive)
Cn1c(Cn2c(=O)sc3ccccc32)nnc1SCc1cccc(F)c1 | -7.7% (inactive)
c1cncc(-c2nn[nH]n2)c1 | -12.1% (inactive)
O=C1C2C3C=CC(C4CC34)C2C(=O)N1/N=C/c1ccc(-c2ccc(F)cc2[N+](=O)[O-])o1 (configuration not stated) | 14.4% (inactive)
CC(C)C(=O)NC(Nc1cccc2cccnc12)C(Cl)(Cl)Cl (configuration not stated) | 41.4% (inactive)
CCCCNC(=O)CCC(=O)Nc1ccc2nc(N3CCN(C)CC3)cc(C)c2c1 | 12% (inactive)
CCOC(=O)/C=C/C(=O)OCC(=O)Nc1c(Cl)cccc1Cl | -9.4% (inactive)
CCNc1nc2[nH]c(=O)c3c(c2s1)OC(N)=C(C#N)C3c1ccc(C)cc1 (configuration not stated) | 62.6% (active)
O=C(CN(C(=O)CNC(=O)c1cccs1)c1ccc2c(c1)OCCO2)NC1CCCC1 | 4.5% (inactive)
CCN(CC)c1ccc(N=Cc2cc(Br)ccc2O)cc1 | 63.1% (active)
CC(NC(=O)CSCc1ccccc1Br)c1ccccc1 (configuration not stated) | 4.4% (inactive)

Compound | inhibition
CC1=Nc2ncnn2C(c2ccccc2)/C1=N\O (configuration not stated) | -9.4% (inactive)
Cc1cc(O)ccc1Nc1nc(-c2sc(N)nc2C)cs1 | 2% (inactive)
Cc1onc(-c2c(F)cccc2Cl)c1C(=O)OCC(=O)Nc1c(C)n(C)n(-c2ccccc2)c1=O | -18.7% (inactive)
CC(=O)c1ccccc1OC(=O)CCN1C(=O)C2C3C=CC(C4CC34)C2C1=O (configuration not stated) | 59.3% (active)
Cc1[nH]c2c(C)cccc2c1CCNC(=O)c1ccc2c(c1[N+](=O)[O-])C(=O)c1ccccc1C2=O | 55.5% (active)
N#C/C(=N\Nc1cc(Cl)cc(Cl)c1)c1nnc2n1CCCCC2 | 14.3% (inactive)
CC(=O)N1C(=O)/C(=C2\SC(=S)N(NC(=O)c3ccc(O)cc3)C2=O)c2ccccc21 | 56.1% (active)
COc1nc(OC)nc(N2CCC(C(=O)NC3CCCCCC3)CC2)n1 | 1.4% (inactive)
O=C(NCC(=O)N1CCCC1)c1cccs1 | 2% (inactive)
N#Cc1ccc(NC(=O)CN2C(=O)NC(Cc3ccccc3)C2=O)cc1 (configuration not stated) | 3.6% (inactive)
CCN1CCCn2c1nc1c2c(=O)n(C)c(=O)n1C | -4.6% (inactive)
CCOC(=O)CSc1[nH]c2cc(OC)ccc2c1[N+](=O)[O-] | 9.3% (inactive)
Fc1ccc2nc(C3CCCCN3Cc3nc(CC4CC4)no3)[nH]c2c1 (configuration not stated) | 53.6% (active)
CC(=O)Oc1ccc2c(c1)c(C(C)=O)c(C)n2C | -2.9% (inactive)
COC1=C(c2ccccc2)C(=O)c2ccccc2C1=O | -57.4% (inactive)
Cc1c(N=C2C(=O)Nc3ccccc32)c(=O)n(-c2ccccc2)n1C | 14.2% (inactive)
COC(=O)c1cc(=O)n(Cc2cccs2)c(=Nc2ccc(F)cc2)s1 | -2% (inactive)
CCOC(=O)N1CCN(C2=Nc3cccc4cccc2c34)CC1 | 58.5% (active)
O=C1/C(=C\c2ccc(-c3ccccc3[N+](=O)[O-])o2)C(c2ccccc2)=NN1c1ccccc1 | -2.3% (inactive)
CCOC(=O)C1Sc2ccccc2NC1=O (configuration not stated) | 36.5% (inactive)
COC(=O)C1=C(C)NC(=O)/C1=C\c1cc(C)n(-c2ccccc2F)c1C | -51.3% (inactive)
O=C(CNS(=O)(=O)c1ccccc1F)Nc1ccc(N2CCOCC2)cc1 | 1% (inactive)
O=C(Nc1ccc(N2CCCCCC2)cc1)c1ccccc1Cl | 27.3% (inactive)
Oc1c(Br)cc2oc3c(c2c1CNCc1ccccc1)CCCC3 | 2.3% (inactive)
CCc1ccc(O)c(N=Cc2ccccc2O)c1 | 23.3% (inactive)

Compound | inhibition
CCN1C(=O)C(F)(CC)C(=O)c2ccccc21 (configuration not stated) | 4.2% (inactive)
COc1cccc2c(=O)c3cccc(N)c3[nH]c12 | 65.6% (active)
O=C(O)CC1NC(=O)N(C2CCCCC2)C1=O (configuration not stated) | -10% (inactive)
COc1cccc(=O)c2c(C)n(C)c(C)c12 | -5% (inactive)
CC(=O)c1cccc(N/C=C\C(=O)c2ccc(C)cc2)c1 | 1.9% (inactive)
COc1cc2c(cc1OC)CN(C(=O)CSc1nnc(C)s1)CC2 | -13.4% (inactive)
CCCCc1cc(=O)oc2cc(O)cc(O)c12 | 64% (active)
COc1ccc(/C=N/NC(=O)Cn2c(Cc3ccc(OC)c(OC)c3)nc3ccccc32)cc1OC | 5.5% (inactive)
Cn1c(CN2CCCCC2)nc2cc(NC(=O)c3ccc(F)cc3)ccc21 | 10.4% (inactive)
OCc1ccccc1N=c1ssnc1Cl | 43.7% (inactive)
CC(C)(C)NC(=O)NC(=O)COC(=O)c1cccc(F)c1 | 10.3% (inactive)
CC(=O)c1c(C)[nH]c(C(=O)NCCc2ccccc2)c1C | 2.6% (inactive)
CCOC(=O)N1CCN(c2cc(=O)n(-c3ccccc3C)c(=O)[nH]2)CC1 | -8% (inactive)
CC1(C)CC2CC(C)(CN2CC(=O)C(C#N)c2ccccc2)C1 (configuration not stated) | -41% (inactive)
Cc1cc(C)c2c3c(sc2n1)C(c1cccc(F)c1)C(C#N)=C(N)O3 (configuration not stated) | -7% (inactive)
Cc1ccc(Nc2nc(-c3c(C)nc4ncccn34)cs2)cc1 | 18.6% (inactive)
Cc1csc(NC(=O)c2ccc(OCC3CCCO3)cc2)n1 (configuration not stated) | 1.2% (inactive)
CCN(c1ccccc1)S(=O)(=O)c1ccc2[nH]cc(C(=O)N3CCOCC3)c(=O)c2c1 | 8.3% (inactive)
O=C(NC(=S)N1CCN(Cc2ccccc2)CC1)c1ccccc1 | 13% (inactive)
N#Cc1cc([N+](=O)[O-])ccc1N1CCN(c2ccccc2O)CC1 | 10.8% (inactive)
COc1ccc(O)c(C=Nc2cc(NC(C)=O)c(Cl)cc2Cl)c1 | 19.4% (inactive)
CC(=O)Nc1ccccc1OCC(=O)c1cc(C)n(Cc2cccs2)c1C | 17.5% (inactive)
